# Measurements: paper PMC5540273 (PLoS ONE, 2017)
# Values joined by “and” are separate entries in the source; they are usually repeats but may differ in a detail not shown here. Identical values can stand only once. Like-named read-outs stand apart in the source and are kept apart here.
# Tests used:
# PRKCI = settings: concentration: 1 μM, replicates: in singlicate, n = 1
# PRKCQ = settings: concentration: 1 μM, replicates: in singlicate, n = 1
# PRKD1 = settings: concentration: 1 μM, replicates: in singlicate, n = 1
# PRKD2 = settings: concentration: 1 μM, replicates: in singlicate, n = 1
# PRKD3 = settings: concentration: 1 μM, replicates: in singlicate; n = 1
# PRKG1 = settings: concentration: 1 μM, replicates: in singlicate, n = 1
# PRKG2 = settings: concentration: 1 μM, replicates: in singlicate, n = 1
# PRKR = system: T1, PRKR; settings: concentration: 1 μM, replicates: in singlicate, n = 1
# T1 construct: gene EIF2AK2
# PRKX = settings: concentration: 1 μM, replicates: in singlicate, n = 1
# PRP4 = settings: concentration: 1 μM, replicates: in singlicate, n = 1
# PYK2 = system: T2, PYK2; settings: concentration: 1 μM, replicates: in singlicate, n = 1
# T2 construct: gene PTK2B
# QSK = settings: concentration: 1 μM, replicates: in singlicate, n = 1
# RAF1 = settings: concentration: 1 μM, replicates: in singlicate, n = 1
# RET = settings: concentration: 1 μM, replicates: in singlicate; n = 1
# RIOK1 = settings: concentration: 1 μM, replicates: in singlicate, n = 1
# RIOK2 = settings: concentration: 1 μM, replicates: in singlicate; n = 1
# RIOK3 = settings: concentration: 1 μM, replicates: in singlicate; n = 1
# RIPK1 = settings: concentration: 1 μM, replicates: in singlicate, n = 1
# RIPK2 = settings: concentration: 1 μM, replicates: in singlicate, n = 1
# RIPK4 = settings: concentration: 1 μM, replicates: in singlicate, n = 1
# 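Further: KINOMEscan kinase panel screen.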
smiles,measurement,setting,value
O=c1cc(N2CCOCC2)nc2n(Cc3cccc(F)c3)ccn12 [GSK2297430],%Inh,PRKCI,0%
same,%Inh,PRKCQ,11%
same,%Inh,PRKD1,6%
same,%Inh,PRKD2,0%
same,%Inh,PRKD3,0%
same,%Inh,PRKG1,10%
same,%Inh,PRKG2,0%
same,%Inh,PRKR,0%
same,%Inh,PRKX,2%
same,%Inh,PRP4,0%
same,%Inh,PYK2,22%
same,%Inh,QSK,0%
same,%Inh,RAF1,0%
same,%Inh,RET,31%
same,%Inh,RIOK1,35%
same,%Inh,RIOK2,11%
same,%Inh,RIOK3,35%
same,%Inh,RIPK1,0%
same,%Inh,RIPK2,0%
same,%Inh,RIPK4,0%
CN1c2ccc(CNc3ccc(F)cc3)cc2-c2c(cnn2C)S1(=O)=O,%Inh,PRKCI,0%
same,%Inh,PRKCQ,12%
same,%Inh,PRKD1,17%
same,%Inh,PRKD2,0%
same,%Inh,PRKD3,0%
same,%Inh,PRKG1,0%
same,%Inh,PRKG2,0%
same,%Inh,PRKR,0%
same,%Inh,PRKX,0%
same,%Inh,PRP4,11%
same,%Inh,PYK2,0%
same,%Inh,QSK,20%
same,%Inh,RAF1,0%
same,%Inh,RET,0%
same,%Inh,RIOK1,18%
same,%Inh,RIOK2,0%
same,%Inh,RIOK3,14%
same,%Inh,RIPK1,0%
same,%Inh,RIPK2,2%
same,%Inh,RIPK4,5%
NCC(NC(=O)c1cc(-c2cn[nH]c2)c(-c2ccnc3[nH]ccc23)s1)c1ccccc1.O=C(O)C(F)(F)F.O=C(O)C(F)(F)F (stereo not drawn) [GSK1325775],%Inh,PRKCI,25%
same,%Inh,PRKCQ,90.3%
same,%Inh,PRKD1,0%
same,%Inh,PRKD2,45%
same,%Inh,PRKD3,55%
same,%Inh,PRKG1,84%
same,%Inh,PRKG2,93.6%
same,%Inh,PRKR,27%
same,%Inh,PRKX,97.8%
same,%Inh,PRP4,72%
same,%Inh,PYK2,0%
same,%Inh,QSK,9%
same,%Inh,RAF1,0%
same,%Inh,RET,18%
same,%Inh,RIOK1,99.4%
same,%Inh,RIOK2,34%
same,%Inh,RIOK3,100%
same,%Inh,RIPK1,19%
same,%Inh,RIPK2,0%
same,%Inh,RIPK4,31%
CC(C)(C)n1cnc2c(N)ncnc21 [SKF-97359],%Inh,PRKCI,0%
same,%Inh,PRKCQ,0%
same,%Inh,PRKD1,0%
same,%Inh,PRKD2,13%
same,%Inh,PRKD3,0%
same,%Inh,PRKG1,12%
same,%Inh,PRKG2,0%
same,%Inh,PRKR,0%
same,%Inh,PRKX,0%
same,%Inh,PRP4,17%
same,%Inh,PYK2,0%
same,%Inh,QSK,0%
same,%Inh,RAF1,15%
same,%Inh,RET,19%
same,%Inh,RIOK1,2%
same,%Inh,RIOK2,0%
same,%Inh,RIOK3,0%
same,%Inh,RIPK1,0%
same,%Inh,RIPK2,0%
same,%Inh,RIPK4,67%
Cn1cc(-c2ccc3c(c2)CCN3C(=O)Cc2ccccc2Cl)c2c(N)ncnc21 [GSK2608885],%Inh,PRKCI,10%
same,%Inh,PRKCQ,83%
same,%Inh,PRKD1,0%
same,%Inh,PRKD2,47%
same,%Inh,PRKD3,54%
same,%Inh,PRKG1,0%
same,%Inh,PRKG2,0%
same,%Inh,PRKR,0%
same,%Inh,PRKX,19%
same,%Inh,PRP4,8%
same,%Inh,PYK2,38%
same,%Inh,QSK,23%
same,%Inh,RAF1,94.9%
same,%Inh,RET,99.9%
same,%Inh,RIOK1,23%
same,%Inh,RIOK2,0%
same,%Inh,RIOK3,21%
same,%Inh,RIPK1,0%
same,%Inh,RIPK2,99.4%
same,%Inh,RIPK4,0%
COC(=O)Nc1nc2cc(Oc3ccc(NC(=O)Nc4cc(F)ccc4F)cc3)ccc2[nH]1.Cl [GW701424],%Inh,PRKCI,0%
same,%Inh,PRKCQ,0%
same,%Inh,PRKD1,0%
same,%Inh,PRKD2,0%
same,%Inh,PRKD3,6%
same,%Inh,PRKG1,0%
same,%Inh,PRKG2,0%
same,%Inh,PRKR,0%
same,%Inh,PRKX,0%
same,%Inh,PRP4,62%
same,%Inh,PYK2,0%
same,%Inh,QSK,0%
same,%Inh,RAF1,89%
same,%Inh,RET,95.1%
same,%Inh,RIOK1,0%
same,%Inh,RIOK2,0%
same,%Inh,RIOK3,0%
same,%Inh,RIPK1,0%
same,%Inh,RIPK2,38%
same,%Inh,RIPK4,8%
Cc1c(Cn2c(C)nn3c(=O)cc(N4CCOC(C)C4)nc23)cccc1C(F)(F)F (stereo not drawn) [GSK2344444],%Inh,PRKCI,0%
same,%Inh,PRKCQ,0%
same,%Inh,PRKD1,0%
same,%Inh,PRKD2,0%
same,%Inh,PRKD3,22%
same,%Inh,PRKG1,14%
same,%Inh,PRKG2,0%
same,%Inh,PRKR,0%
same,%Inh,PRKX,3%
same,%Inh,PRP4,0%
same,%Inh,PYK2,0%
same,%Inh,QSK,4%
same,%Inh,RAF1,0%
same,%Inh,RET,1%
same,%Inh,RIOK1,27%
same,%Inh,RIOK2,10%
same,%Inh,RIOK3,0%
same,%Inh,RIPK1,0%
same,%Inh,RIPK2,0%
same,%Inh,RIPK4,7%
O=C(NCCCN1CCOCC1)c1cccc(Nc2nccc(Nc3ccc(Oc4ccccc4)cc3)n2)c1 [GW663929],%Inh,PRKCI,12%
same,%Inh,PRKCQ,0%
same,%Inh,PRKD1,13%
same,%Inh,PRKD2,25%
same,%Inh,PRKD3,17%
same,%Inh,PRKG1,0%
same,%Inh,PRKG2,5%
same,%Inh,PRKR,20%
same,%Inh,PRKX,17%
same,%Inh,PRP4,21%
same,%Inh,PYK2,0%
same,%Inh,QSK,0%
same,%Inh,RAF1,0%
same,%Inh,RET,17%
same,%Inh,RIOK1,31%
same,%Inh,RIOK2,23%
same,%Inh,RIOK3,36%
same,%Inh,RIPK1,24%
same,%Inh,RIPK2,100%
same,%Inh,RIPK4,29%
CC(C)(CN)c1nc(-c2ccc(Cl)c(O)c2)c(-c2ccncc2)[nH]1.O=C(O)C(F)(F)F [SB-477794],%Inh,PRKCI; 1 µM,97.5% and 97.8%
same,%Inh,PRKCQ; 1 µM,75% and 76%
same,%Inh,PRKD1; 1 µM,92.4% and 93.9%
same,%Inh,PRKD2; 1 µM,89% and 91.8%
same,%Inh,PRKD3,100%
same,%Inh,PRKG1; 1 µM,0% and 20%
same,%Inh,PRKG2; 1 µM,0% and 10%
same,%Inh,PRKR; 1 µM,0% and 12%
same,%Inh,PRKX; 1 µM,21% and 22%
same,%Inh,PRP4; 1 µM,69% and 33%
same,%Inh,PYK2; 1 µM,0% and 17%
same,%Inh,QSK; 1 µM,91.5% and 86%
same,%Inh,RAF1; 1 µM,98.5% and 95.1%
same,%Inh,RET,99.9%
same,%Inh,RIOK1; 1 µM,0% and 1%
same,%Inh,RIOK2,0%
same,%Inh,RIOK3,0%
same,%Inh,RIPK1; 1 µM,2% and 0%
same,%Inh,RIPK2; 1 µM,92.7% and 90%
same,%Inh,RIPK4; 1 µM,36% and 5%
Cl.Nc1ncnc2occ(-c3ccc(NC(=O)Nc4cc(C(F)(F)F)ccc4F)cc3)c12 [SB-707548],%Inh,PRKCI,25%
same,%Inh,PRKCQ,15%
same,%Inh,PRKD1,0%
same,%Inh,PRKD2,20%
same,%Inh,PRKD3,29%
same,%Inh,PRKG1,11%
same,%Inh,PRKG2,7%
same,%Inh,PRKR,28%
same,%Inh,PRKX,9%
same,%Inh,PRP4,8%
same,%Inh,PYK2,19%
same,%Inh,QSK,0%
same,%Inh,RAF1,78%
same,%Inh,RET,100%
same,%Inh,RIOK1,0%
same,%Inh,RIOK2,0%
same,%Inh,RIOK3,22%
same,%Inh,RIPK1,96%
same,%Inh,RIPK2,42%
same,%Inh,RIPK4,2%
CSc1ccc(-c2cc3ncnc(SCC(=O)O)c3s2)cc1,%Inh,PRKCI,0%
same,%Inh,PRKCQ,0%
same,%Inh,PRKD1,18%
same,%Inh,PRKD2,0%
same,%Inh,PRKD3,9%
same,%Inh,PRKG1,0%
same,%Inh,PRKG2,0%
same,%Inh,PRKR,0%
same,%Inh,PRKX,0%
same,%Inh,PRP4,0%
same,%Inh,PYK2,13%
same,%Inh,QSK,0%
same,%Inh,RAF1,0%
same,%Inh,RET,8%
same,%Inh,RIOK1,0%
same,%Inh,RIOK2,0%
same,%Inh,RIOK3,0%
same,%Inh,RIPK1,0%
same,%Inh,RIPK2,0%
same,%Inh,RIPK4,0%
COc1ccc(Nc2nccc(N3CCC(NC(=O)Nc4cccc(C(C)=O)c4)C3)n2)cc1 (stereo not drawn) [GSK1379731],%Inh,PRKCI,18%
same,%Inh,PRKCQ,18%
same,%Inh,PRKD1,0%
same,%Inh,PRKD2,11%
same,%Inh,PRKD3,7%
same,%Inh,PRKG1,0%
same,%Inh,PRKG2,0%
same,%Inh,PRKR,0%
same,%Inh,PRKX,24%
same,%Inh,PRP4,0%
same,%Inh,PYK2,0%
same,%Inh,QSK,0%
same,%Inh,RAF1,0%
same,%Inh,RET,0%
same,%Inh,RIOK1,42%
same,%Inh,RIOK2,0%
same,%Inh,RIOK3,24%
same,%Inh,RIPK1,0%
same,%Inh,RIPK2,39%
same,%Inh,RIPK4,0%
